Screens as filed in PubChem BioAssay.
KDM5B inhibitor: KDM5B demethylase inhibition | Potency, µM (titrated, usually from 57.7 µM), hits mostly inhibitors | 2.6% of 220,000 active | KDM5B demethylase, FDH-coupled NADH fluorescence (FDH is formaldehyde dehydrogenase) | Q9UGL1 | AID 1347165; active means well fitted inhibition curve with a large enough effect; further: nearly all actives have a fitted effect of over 70% in size
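Compound dilutions met 200 nM (final) KDM5BΔAP for 10 min at room temperature before substrate addition. The substrate mix held 12.5 µM H3K4me3 with cofactors 25 µM α-ketoglutarate and 50 µM Fe²⁺. NADH signal gain over 30 min defined activity.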
Numbers stand for hits; - = inactive. Shown is part of a subset that was picked to be rich in hits.

SMILES	KDM5B inhibitor
O=C(CSc1nc2ccccc2s1)c1ccc(C2CCCCC2)cc1	-
O=S(=O)(NCc1ccccc1)NCc1noc(C2CCCO2)n1 (stereo not given)	-
N#Cc1cccc(C(=O)NCCc2cccc3cccnc23)c1	-
Cc1csc(NC(=O)C2CC(=O)N(c3n[nH]c4ccccc34)C2)n1 (stereo not given)	-
COc1ccc(C(=O)N2C[C@@H]3OCC(=O)N(CC4CC4)[C@@H]3C2)cc1	-
COCCN1Cc2nc(Nc3ccc(C(F)(F)F)cc3)ccc2OCC1=O	25µM
Cn1ccc2ccc(-c3nc(C4CCOC4)no3)cc21 (stereo not given)	-
O=C(O)C1(Oc2ccc3ncccc3c2)CCN(Cc2ccncc2)CC1	15.8µM
Cc1ccc(S(=O)(=O)Cc2noc(CCC(=O)NCc3ccc(Cl)cc3)n2)cc1	-
Cc1ccc(C)c(-c2cc3c(=O)n(CCNC(=O)Cc4cccs4)ccn3n2)c1	-
COc1ccc(C(=O)NCCn2ccn3nc(-c4cc(C)ccc4C)cc3c2=O)cc1F	-
CC(Sc1nc2ccccc2s1)C(=O)NC1(C#N)CCCCC1 (stereo not given)	-
O=S(=O)(c1cccc2ccccc12)N1CCN(c2ccc(F)cc2)CC1	-
CCc1nnc(CN(CC)C(=O)c2cc(S(N)(=O)=O)ccc2F)o1	-
O=C1COc2ccc(-c3ccc4c(c3)OCO4)nc2CN1Cc1ccc(F)cc1	35.5µM
CCOc1ccc(-n2nnnc2CNC(=O)Nc2ccc3c(c2)OCO3)cc1	-
CN(CC(=O)Nc1ccccc1Cl)C(=O)COC(=O)COc1ccc2oc3c(c2c1)CCCC3	-
COc1ccc(NC(=O)C(=O)NC(C)C)cc1N1CCCCS1(=O)=O	-
COc1ccc(/C=C/C(=O)c2cc(C)ccc2OC(=O)c2cccs2)cc1OC	-
CC(Sc1ncnc2nc[nH]c12)C(=O)NCc1ccc(Cl)cc1 (stereo not given)	-
COc1ccc(OC)c(NC(=O)COC(=O)c2cc(C)sc2C)c1	-
CN1CCCCCCN(CC2CCCCC2)[C@H]2CCC[C@H]2C1=O	-
Cc1ccc(C(=O)N2CCN(CCc3ccccc3)CC2)cc1C	-
O=C(NCC1Cn2cccc2CN1Cc1ccccc1)c1ccncc1 (stereo not given)	28.2µM
CCC(c1cccs1)N1C(=O)[C@H]2CN(S(=O)(=O)c3cc(F)ccc3F)C[C@H]2C1=O (stereo not given in full)	-
SMILES	KDM5B inhibitor
O=C(Nc1cccc(-c2nnc3n2CCCC3)c1)c1cc(F)ccc1F	-
COc1ccc(-c2noc([C@@H]3CCCN3C(=O)c3cccc(C)c3)n2)cc1OC	-
COc1ccc(-c2cc3c(ccn3C)c(C(=O)NCCC(N)=O)n2)cc1OC	35.5µM
CC(NC(=O)c1ccc2c(c1)NC(=O)CS2)c1ccc2c(c1)OCCO2 (stereo not given)	-
NC(=O)Cc1csc(NC(=O)CCc2ncc(-c3ccccc3)o2)n1	-
O=C(CSc1nc2ncccc2[nH]1)NC1CCCCC1	-
CSCc1ccc(C(=O)NCc2ccccc2)o1	-
COCCNc1cc(-c2noc([C@@H]3CCCN3Cc3ccccn3)n2)ccn1	32µM
C=CCN1CCN(C(=O)c2nnn3cc(-c4ccccc4)[nH]c(=O)c23)CC1	28µM
CSc1ccc(-c2noc(-c3ncn4c3COC(c3ccccc3Cl)C4)n2)cc1 (stereo not given)	25.1µM
CCc1ccc(-c2nc(C3CC(=O)N(c4ccc(OC)cc4)C3)no2)cc1 (stereo not given)	-
O=C(NCc1ccc(F)cc1)N1CC(Oc2ccc(-c3nc(-c4ccccc4)no3)cc2)C1	-
COc1ccc(-c2cc3nc4c(c(=O)n3[nH]2)CN(C(=O)Cc2ccc(NC(C)=O)cc2)CC4)cc1	14µM
CN(C)C(=O)C1CCc2nnc(-c3ccc(Cl)cc3Cl)n21 (stereo not given)	-
Cc1ccc(C(CNC(=O)c2cc(=O)c3cc(Cl)ccc3o2)N2CCN(C)CC2)o1 (stereo not given)	-
Cc1ccc(C(=O)OCC(=O)c2ccc(-c3ccccc3)cc2)s1	-
COc1ccccc1N1CCN(C(=O)CCc2ccccc2C)CC1=O	-
O=[N+]([O-])c1cccc(-c2noc([C@@H]3Cc4nc[nH]c4CN3)n2)c1	-
Cc1ccc(C)c(-c2cc3c(=O)n(CCNC(=O)c4ccccc4)ccn3n2)c1	-
COc1ccc(C)cc1-n1cnc2cc(C(=O)NC3CCCC3)ccc21	-
CCc1ccc(-c2cc(C(F)(F)F)n3nc(C(=O)NCc4cnn(C)c4)cc3n2)s1	-
O=C(CN1CCOCC1)N1CCC2(CC1)CN(C1CCC1)CC2CO (stereo not given)	-
CCC(C(=O)NC12CC3CC(CC(C3)C1)C2)c1ccccc1 (stereo not given)	-
CC(C)c1nc(Cn2ncc(N3CCOC(CCN)C3)cc2=O)no1 (stereo not given)	-
O=C1c2c(nc(CNCC3CC3)n2Cc2ccccc2)NCCN1Cc1ccccc1	-
SMILES	KDM5B inhibitor
CCOc1ccc(N(C(C)C(=O)NCc2ccc(Cl)cc2Cl)S(C)(=O)=O)cc1 (stereo not given)	-
O=C(Nc1cccc(C(F)(F)F)c1)c1nc2c(o1)CCN(Cc1cnc[nH]1)CC2	-
Cc1cn2nc(C(=O)N3CCC(C(=O)NCc4cccnc4)CC3)cc2c(=O)[nH]1	-
O=c1c2nc(Nc3cccnc3)ccc2ncn1-c1ccc(F)cc1F	-
CCc1cc2c(C)cc(=O)oc2cc1OCC(=O)c1ccc(OC)cc1	-
O=C(NCCCNC(=O)c1ccccc1Br)c1nc2ccccc2c(=O)[nH]1	-
Cc1ccccc1[C@H]1[C@@H](C(=O)N(C)Cc2ncccc2C)C[C@@](C)(C(=O)O)N1C	-
Cn1cc(CN2CCN(c3ccc(C#N)cn3)CC2)c(-c2ccccc2)n1	-
CCCc1noc(CN2CCC(c3nc4ccccc4s3)CC2)n1	-
COc1ccc(C2Cn3nnc(C(=O)N4CCC(C(=O)NCCc5ccccc5)CC4)c3CO2)cc1 (stereo not given)	-
O=C(/C=C/c1c(Cl)cccc1Cl)NCCCn1ccnc1	-
CCC(C)NC(=O)NCCc1noc(-c2ccncc2)n1 (stereo not given)	-
CC1(C)C2CCC1(C)C(NC(=O)CCNC(=O)C1CCCC1)C2 (stereo not given)	-
CCOc1ccc(-c2cc3c(=O)n(CCNC(=O)c4ccoc4)ccn3n2)cc1	22µM
COc1ccccc1-c1nc(-c2nnn3c2COC(c2ccc(C)cc2)C3)no1 (stereo not given)	13µM
O=C(c1nc(-c2ccc(F)cc2)c2cnccn12)N1CCN(c2ncccn2)CC1	25µM
Cc1noc(-c2ccc(OC3CN(C(=O)Cc4ccccc4)C3)cc2)n1	-
Cc1onc(-c2c(Cl)cccc2Cl)c1C(=O)N1CCOCC1	-
COc1ccccc1C(=O)N[C@@H]1CN(Cc2ccncc2)C[C@H]1CN(C)C	22µM
CC1CCCN1C(=O)c1cc(-c2cnn(C(C)C)c2)nc2cc(F)ccc12 (stereo not given)	28µM
Cc1ccc2nc(-c3cccnc3)cc(C(=O)NC3CC3)c2c1	-
O=C(NCc1ccccc1)C1CCN(c2cc(C(F)(F)F)ncn2)CC1	-
COc1cccc(CNC(=O)[C@@H]2C[C@@H](O)CN2C2CCN(C(=O)c3ccnn3C)CC2)c1	-
COc1cccc(CN[C@H]2[C@H](O)[C@H](O)C[C@@H]2c2ccc(C(F)(F)F)nc2)c1	-
Cc1ccc(Nc2c3c(nc4nc(-c5cccs5)nn24)CCCC3)cc1F	-
